The list is not random: actives were taken first. Their share in the collection is about 3.5%.
mHTT-CaM PPI inh = inhibitors of human mutant huntingtin-calmodulin interaction. AlphaScreen His-mHTT/GST-CaM binding, luminescence. P42858. 190,000 tested, 3.6% active. AID 1671202. inhibition, % at 15 µM;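 also: 0% = both proteins with DMSO and 100% = one protein alone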
Target sequence (P42858 whole entry, looked up, stated change not applied): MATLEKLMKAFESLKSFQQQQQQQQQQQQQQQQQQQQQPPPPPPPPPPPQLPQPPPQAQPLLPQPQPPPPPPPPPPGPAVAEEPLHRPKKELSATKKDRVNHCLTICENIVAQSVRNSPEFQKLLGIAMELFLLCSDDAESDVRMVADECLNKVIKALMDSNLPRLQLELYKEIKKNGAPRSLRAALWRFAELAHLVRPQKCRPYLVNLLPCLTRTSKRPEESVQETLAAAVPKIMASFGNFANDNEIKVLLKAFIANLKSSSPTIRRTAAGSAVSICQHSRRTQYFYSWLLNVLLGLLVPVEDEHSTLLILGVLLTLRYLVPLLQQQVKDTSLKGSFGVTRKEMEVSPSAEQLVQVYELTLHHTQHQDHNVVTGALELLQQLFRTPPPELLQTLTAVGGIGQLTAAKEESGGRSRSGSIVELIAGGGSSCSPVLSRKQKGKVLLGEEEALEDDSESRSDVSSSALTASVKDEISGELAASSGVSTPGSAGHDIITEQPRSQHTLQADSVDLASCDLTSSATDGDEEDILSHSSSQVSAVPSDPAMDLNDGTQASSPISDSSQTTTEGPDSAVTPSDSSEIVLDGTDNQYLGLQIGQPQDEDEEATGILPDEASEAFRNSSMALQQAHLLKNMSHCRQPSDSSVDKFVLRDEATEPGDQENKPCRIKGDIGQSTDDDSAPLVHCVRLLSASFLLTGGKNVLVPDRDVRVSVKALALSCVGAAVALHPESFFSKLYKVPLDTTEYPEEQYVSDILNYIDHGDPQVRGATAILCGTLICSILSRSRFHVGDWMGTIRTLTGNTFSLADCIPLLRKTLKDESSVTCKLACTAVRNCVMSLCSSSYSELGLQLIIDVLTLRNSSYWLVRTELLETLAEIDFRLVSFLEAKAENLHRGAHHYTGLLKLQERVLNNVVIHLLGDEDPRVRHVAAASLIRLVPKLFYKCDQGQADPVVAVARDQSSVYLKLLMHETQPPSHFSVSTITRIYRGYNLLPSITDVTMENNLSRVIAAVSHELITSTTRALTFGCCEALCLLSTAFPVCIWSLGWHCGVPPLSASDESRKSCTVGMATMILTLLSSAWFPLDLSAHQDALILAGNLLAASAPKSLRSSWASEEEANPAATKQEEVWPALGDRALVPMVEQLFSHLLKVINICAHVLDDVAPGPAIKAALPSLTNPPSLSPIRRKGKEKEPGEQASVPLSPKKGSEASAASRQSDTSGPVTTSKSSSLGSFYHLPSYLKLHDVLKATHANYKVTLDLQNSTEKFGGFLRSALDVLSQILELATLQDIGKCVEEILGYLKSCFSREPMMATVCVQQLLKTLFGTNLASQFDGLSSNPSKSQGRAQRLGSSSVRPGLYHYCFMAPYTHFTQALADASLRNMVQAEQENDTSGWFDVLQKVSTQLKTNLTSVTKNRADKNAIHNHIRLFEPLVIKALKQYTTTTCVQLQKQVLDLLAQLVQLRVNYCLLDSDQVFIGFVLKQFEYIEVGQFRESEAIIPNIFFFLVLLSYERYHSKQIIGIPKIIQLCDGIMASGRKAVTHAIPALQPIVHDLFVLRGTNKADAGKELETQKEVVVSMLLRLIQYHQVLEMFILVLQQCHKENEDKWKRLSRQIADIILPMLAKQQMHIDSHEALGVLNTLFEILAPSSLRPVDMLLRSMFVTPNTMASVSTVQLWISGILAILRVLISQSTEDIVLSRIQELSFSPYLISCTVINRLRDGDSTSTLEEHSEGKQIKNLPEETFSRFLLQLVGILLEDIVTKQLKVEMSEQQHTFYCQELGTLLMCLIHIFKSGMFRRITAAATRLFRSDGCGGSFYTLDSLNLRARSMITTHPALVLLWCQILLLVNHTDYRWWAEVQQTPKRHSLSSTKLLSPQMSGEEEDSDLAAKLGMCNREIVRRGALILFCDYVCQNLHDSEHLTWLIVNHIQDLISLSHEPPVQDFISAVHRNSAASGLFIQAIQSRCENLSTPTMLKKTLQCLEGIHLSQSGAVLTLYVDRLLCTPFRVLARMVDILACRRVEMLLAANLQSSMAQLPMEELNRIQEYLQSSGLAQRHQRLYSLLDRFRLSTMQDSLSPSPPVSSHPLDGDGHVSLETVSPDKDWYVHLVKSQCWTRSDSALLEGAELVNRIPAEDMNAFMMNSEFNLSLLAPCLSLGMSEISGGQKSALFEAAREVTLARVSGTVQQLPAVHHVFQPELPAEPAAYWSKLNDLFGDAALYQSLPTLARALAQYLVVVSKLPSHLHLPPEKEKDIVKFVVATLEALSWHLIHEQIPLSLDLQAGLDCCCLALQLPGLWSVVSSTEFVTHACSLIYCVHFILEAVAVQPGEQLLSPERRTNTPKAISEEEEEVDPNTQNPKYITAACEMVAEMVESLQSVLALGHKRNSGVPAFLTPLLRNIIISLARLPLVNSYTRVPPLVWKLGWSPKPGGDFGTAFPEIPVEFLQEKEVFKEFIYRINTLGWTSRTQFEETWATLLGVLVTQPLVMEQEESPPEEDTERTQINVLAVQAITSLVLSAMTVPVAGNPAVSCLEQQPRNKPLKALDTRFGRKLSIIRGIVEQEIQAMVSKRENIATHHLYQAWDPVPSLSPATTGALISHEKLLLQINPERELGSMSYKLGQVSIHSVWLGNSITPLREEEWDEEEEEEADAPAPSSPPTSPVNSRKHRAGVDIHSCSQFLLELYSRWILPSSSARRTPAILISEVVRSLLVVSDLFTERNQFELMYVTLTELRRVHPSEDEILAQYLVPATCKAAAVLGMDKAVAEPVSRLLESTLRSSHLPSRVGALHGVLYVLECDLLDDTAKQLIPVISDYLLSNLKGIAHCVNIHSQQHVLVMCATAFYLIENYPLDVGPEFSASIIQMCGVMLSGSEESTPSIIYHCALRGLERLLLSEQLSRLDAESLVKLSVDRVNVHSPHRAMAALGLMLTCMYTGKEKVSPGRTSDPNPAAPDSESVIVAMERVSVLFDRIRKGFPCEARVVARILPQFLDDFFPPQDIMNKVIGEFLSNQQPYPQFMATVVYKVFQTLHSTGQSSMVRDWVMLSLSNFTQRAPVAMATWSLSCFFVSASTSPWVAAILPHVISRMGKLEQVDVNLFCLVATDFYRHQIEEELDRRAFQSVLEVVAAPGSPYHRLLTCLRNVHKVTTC
Pf apPOL block = Pf-apPOL DNA polymerase inhibition | inhibition, % at 10 µM | AID 1794808 | Recombinant Pf-apPOL, molecular beacon fluorescence, 1.5 h | 210,000 tested, 0.25% active
* = called active by the depositor; i = inactive; . = no result shown. Rule as the data show it: active = inhibition above about 50%; inactive = the rest.

SMILES | mHTT-CaM PPI inh | Pf apPOL block
CCc1ccc(O)c(N=Cc2cc(C)ccc2O)c1 | 27 | 0
Cc1ccccc1CSc1nc2c(cnn2-c2ccccc2)c(=O)[nH]1 | -1 | -1
CC(Oc1cccc(Cl)c1)C(=O)N1CCN(c2ccc([N+](=O)[O-])cc2)CC1 (stereo unspecified) | -1 | -2
Cc1cc(C)c(S(=O)(=O)N2CCCC2c2nc(-c3ccccc3)no2)cc1C (stereo unspecified) | -31 | 1
CCc1ccc(CNC(=O)C2CCN(c3cncnc3N(C)C)CC2)cc1 | 20 | -12
COc1cc(Br)cc2c1OC(c1ccc3c(c1)OCO3)C([N+](=O)[O-])=C2 (stereo unspecified) | 68* | -3
CCOc1ccc(NC(=O)N2CCC3(CC2)c2cccn2-c2ccc(C)cc2N3CC)cc1 | 52* | -3
O=C1CCCC2=C1C(c1ccccc1Cl)n1c(nc3ccccc31)N2 (stereo unspecified) | -5 | -12
CCN(CC)CCNC(=O)C1(O)c2ccccc2NC(=O)N1c1ccc(OC)cc1OC (stereo unspecified) | -2 | -4
COc1ccc(-c2cc3n(n2)CCCN(Cc2ccccc2C)C3)cc1OC | 73* | 2
COc1ccc(Cl)cc1N(CC(=O)NCc1ccco1)S(C)(=O)=O | 1 | -8
CC(C)CN1CCN(c2ncccc2-c2nnc(-c3ccc(Cl)cc3)o2)CC1 | -10 | -3
CN(CCNC(=O)CN1C(=O)/C(=C/c2ccccc2F)Sc2ccccc21)Cc1ccccc1 | 92* | -1
Cc1ccc(Nc2nc(-c3c(C)nc4ncccn34)cs2)cc1 | 80* | -1
O=C(Cc1cccs1)N1CCCC(c2ccnc(Nc3ccc(F)cc3)n2)C1 (stereo unspecified) | 53* | -2
O=C(NCCCN1CCOCC1)c1cc2n(n1)CCCN(Cc1ccc(Cl)cc1)C2=O | 1 | 0
O=C1C(=O)N(Cc2ccc(F)cc2)c2ccc([N+](=O)[O-])cc21 | 11 | -2
COc1ccc(N2C(=O)CC(N3CCSCC3)C2=O)cc1 (stereo unspecified) | . | -7
COc1ccccc1C1=NN(C(=O)CN2CCCCC2)C(c2cccc(F)c2)C1 (stereo unspecified) | 21 | -6
O=CC1=C(c2ccccc2)Oc2ccccc2O1 | 51* | -6
CCOC(=O)c1c(C)c2c(N=CN(C)C)ncnc2n1-c1ccccc1 | . | -7
Cc1c(Cc2ccccc2)sc(NC(=O)CCc2ccccc2)c1C(N)=O | 52* | -10
COc1ccc(C2=N/C(=C\c3cccc(Cl)c3)C(=O)O2)cc1[N+](=O)[O-] | 5 | -2
CCSc1nnc(NC(=O)CSc2nnc(CNC(=O)c3ccco3)o2)s1 | -9 | 5
COc1cc(/C=C2\C(=O)Nc3ccc(Br)cc32)cc(Br)c1O | 100* | -6
SMILES | mHTT-CaM PPI inh | Pf apPOL block
CCOC(=O)c1ccc(NC(=O)N2CC(C)Oc3ccc(Cl)cc32)cc1 (stereo unspecified) | -17 | -5
Cc1ccc(/C=N/n2c(C)cc(C)c(C#N)c2=O)s1 | i | .
COc1ccccc1NC(=O)N1CC(C)Oc2ccc(C)cc21 (stereo unspecified) | -2 | -4
Cc1cccc(NC(=O)c2sc3nc(-c4ccccc4)cn3c2C)n1 | 50* | -1
O=[N+]([O-])c1cc(C(F)(F)F)cc2c1nc1ccccn12 | . | -5
CC1=NS(=O)(=O)N(C)C=C1C(=O)OCc1ccccc1 | -9 | -25
O=C(CN1C(=O)CSc2ccccc21)NCc1ccccn1 | 24 | -20
COc1ccc(-c2nc3ccc(C)cn3c2NC(=O)C2CCCCC2)cc1OC | 36 | 3
Cc1nc(SCC(=O)c2ccc([N+](=O)[O-])cc2)c(C#N)c(C)c1C | 4 | -3
Cc1cc(Br)c(O)c(C2NC(C(=O)O)Cc3c2[nH]c2ccccc32)c1 (stereo unspecified) | 13 | -1
CCCCN(CC)C(=O)Cc1ccc([N+](=O)[O-])cc1 | 24 | 0
CCOC(=O)N1CCN(CC(O)COc2ccc(C)cc2C)CC1 (stereo unspecified) | 4 | -6
O=C1/C(=C/c2ccsc2)CS/C1=C\c1ccsc1 | 63* | -6
Cc1ccc(-c2cc(N3CCOCC3)c3cc(NC(=O)C4CC4)ccc3n2)cc1 | 32 | 2
CN1CC2c3ccccc3OC(c3ccc4c(c3)OCO4)C2([N+](=O)[O-])O1 (stereo unspecified) | 96* | .
C(=Nc1c2ccccc2nc2ccccc12)c1ccco1 | 56* | .
COc1cc2oc(-c3ccccc3)cc(=O)c2c(O)c1CN(C)C | 100* | 27
C#CCOc1ccc(/C=C2\C(=O)ON=C2C)cc1OC | 22 | -3
COc1ccc(C(=O)NCCn2cc(SCc3ccccc3F)c3ccccc32)cc1OC | 27 | 3
O=C(NCc1ccccn1)C1CCN(c2cccc(Br)c2)C1=O (stereo unspecified) | 14 | -6
Cc1ccc(C2N3CC4(C)CN2CC(C)(C3)C4O)cc1 (stereo unspecified) | -4 | -3
CCn1c(N2CCC(C(=O)NCc3cccc(Cl)c3)CC2)cc(=O)n(C)c1=O | 59* | -2
O=C(NCCO)c1cc2cc(Br)ccc2oc1=O | -5 | -2
Cc1cccc(CNC(=O)c2nn(C)c3c2CN(C(=O)Cc2cccs2)CC3)c1 | 69* | -10
CCOC(=O)c1ccc(N=Cc2cc(I)cc(I)c2O)cc1 | . | -26
SMILES | mHTT-CaM PPI inh | Pf apPOL block
CCOC(=O)C1=C(C)c2ccccc2N(C(=O)OC)C1(C)C(=O)OCC (stereo unspecified) | 41 | 78*
O=C(NC1CCCC1)c1c[nH]c2ccc(S(=O)(=O)Nc3ccccc3F)cc2c1=O | 3 | -2
O=C(Cc1csc(NC(=O)c2cccs2)n1)NO | 15 | 72*
O=C(Nc1ccccc1)C1CCN(c2ccc3ccccc3c2)C1=O (stereo unspecified) | 3 | -3
C=CCc1cccc2cc(C(=O)Nc3cccc(C)c3C)c(=O)oc12 | 2 | 0
CCOc1ccc(OCCNC(=O)c2cccs2)cc1 | -18 | -9
Cn1c2ccc(Br)cc2c2nnc(SCC(=O)N=C3NC(=O)CS3)nc21 | 23 | 5
CC(C)(Oc1ccc(Cl)cc1)C(=O)NCC1CN(c2ccccc2)C(=O)O1 (stereo unspecified) | -11 | 1
Cc1cccc(Nc2nccc(C3CCCN(C(=O)Cc4cccs4)C3)n2)c1 (stereo unspecified) | 63* | -5
Cc1[nH]nc(-c2ccc(O)cc2O)c1Oc1ccccc1F | 42 | -9
CCC(=O)NC(c1ccc(OC)c(OC)c1)c1cc([N+](=O)[O-])c2cccnc2c1O (stereo unspecified) | 100* | 20
COC(=O)c1cccc(NC(=O)N2CCC3(CC2)Nc2cc(F)ccc2-n2cccc23)c1 | 53* | -3
Cc1nc(C(N)=NOC(=O)Nc2cccc(C(F)(F)F)c2)cs1 | . | -4
Cc1nc(Nc2ccc(F)cn2)sc1C(=O)N1CCN(c2ccc(F)cc2)CC1 | 84* | -5
Cc1cc(N2CCN(C(=O)Cc3ccc(F)cc3)CC2)ncn1 | -9 | -6
Cc1ccc(C(=O)N2CC=C(C(=O)NC(C)C)CC2)cc1 | 0 | -1
COc1cc(-c2nc(-c3ccccc3)c(-c3ccc(O)cc3)[nH]2)cc(OC)c1O | 88* | -1
Cc1ccc(C)c(N2CCC(C(=O)Nc3cccc(C(F)(F)F)c3)C2=O)c1 (stereo unspecified) | 79* | -4
COCCn1cc2c3c(cccc31)CN(C(=O)c1ccccn1)CC2 | 24 | -6
